# Results reported in PMC5540273 (PLoS ONE, 2017).
# Like-named read-outs stand apart in the source and are kept apart here.
# Tests used:
# FGFR1 = settings: concentration: 1 μM, replicates: in singlicate; n = 1
# FGFR2 = settings: concentration: 1 μM, replicates: in singlicate; n = 1
# FGFR3 = settings: concentration: 1 μM, replicates: in singlicate; n = 1
# FGFR4 = settings: concentration: 1 μM, replicates: in singlicate; n = 1
# FGR = settings: concentration: 1 μM, replicates: in singlicate; n = 1
# FLT1 = settings: concentration: 1 μM, replicates: in singlicate; n = 1
# FLT3-autoinhibited = settings: concentration: 1 μM, replicates: in singlicate; n = 1
# FLT3 = settings: concentration: 1 μM, replicates: in singlicate; n = 1
# FLT4 = settings: concentration: 1 μM, replicates: in singlicate; n = 1
# FRK = settings: concentration: 1 μM, replicates: in singlicate; n = 1
# FYN = settings: concentration: 1 μM, replicates: in singlicate; n = 1
# GAK = settings: concentration: 1 μM, replicates: in singlicate; n = 1
# GCN2(Kin.Dom.2,S808G) = tested on: T1, GCN2(Kin.Dom.2,S808G); settings: concentration: 1 μM, replicates: in singlicate; n = 1
# T1 construct: gene EIF2AK4
# GRK1 = settings: concentration: 1 μM, replicates: in singlicate; n = 1
# GRK2 = tested on: T2, GRK2; settings: concentration: 1 μM, replicates: in singlicate; n = 1
# T2 construct: gene ADRBK1
# GRK3 = tested on: T3, GRK3; settings: concentration: 1 μM, replicates: in singlicate; n = 1
# T3 construct: gene ADRBK2
# GRK4 = settings: concentration: 1 μM, replicates: in singlicate; n = 1
# GRK7 = settings: concentration: 1 μM, replicates: in singlicate; n = 1
# GSK3A = settings: concentration: 1 μM, replicates: in singlicate; n = 1
# GSK3B = settings: n = 1
# [1] = concentration: 1 μM, replicates: in singlicate
# 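Further: KINOMEscan kinase panel screen.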
smiles,measurement,setting,value
Cn1cc(-c2ccc3c(c2)CCN3C(=O)Cc2cc(F)cc(F)c2F)c2c(N)ncnc21 [GSK2634140],%Inh,FGFR1,0%
same,%Inh,FGFR2,0%
same,%Inh,FGFR3,0%
same,%Inh,FGFR4,0%
same,%Inh,FGR,48%
same,%Inh,FLT1,59%
same,%Inh,FLT3-autoinhibited,0%
same,%Inh,FLT3,31%
same,%Inh,FLT4,14%
same,%Inh,FRK,10%
same,%Inh,FYN,0%
same,%Inh,GAK,17%
same,%Inh,"GCN2(Kin.Dom.2,S808G)",40%
same,%Inh,GRK1,11%
same,%Inh,GRK2,0%
same,%Inh,GRK3,0%
same,%Inh,GRK4,0%
same,%Inh,GRK7,0%
same,%Inh,GSK3A,0%
same,%Inh,GSK3B; [1],1%
CC(C)NCC(Cc1ccccc1)NC(=O)c1cc(Br)c(-c2ccnc3[nH]ccc23)s1.Cl.Cl (stereo not shown) [GSK1383281],%Inh,FGFR1,86%
same,%Inh,FGFR2,62%
same,%Inh,FGFR3,60%
same,%Inh,FGFR4,64%
same,%Inh,FGR,16%
same,%Inh,FLT1,65%
same,%Inh,FLT3-autoinhibited,0%
same,%Inh,FLT3,68%
same,%Inh,FLT4,48%
same,%Inh,FRK,0%
same,%Inh,FYN,2%
same,%Inh,GAK,51%
same,%Inh,"GCN2(Kin.Dom.2,S808G)",33%
same,%Inh,GRK1,72%
same,%Inh,GRK2,79%
same,%Inh,GRK3,87%
same,%Inh,GRK4,0%
same,%Inh,GRK7,91.5%
same,%Inh,GSK3A,7%
same,%Inh,GSK3B; [1],0%
Cc1ccc(C)c(NC(=O)Nc2ccc(C)c(-c3ccc(C(=O)Nc4ccncc4)cc3)c2)c1 [GSK1398473],%Inh,FGFR1,0%
same,%Inh,FGFR2,0%
same,%Inh,FGFR3,10%
same,%Inh,FGFR4,3%
same,%Inh,FGR,16%
same,%Inh,FLT1,48%
same,%Inh,FLT3-autoinhibited,0%
same,%Inh,FLT3,91.8%
same,%Inh,FLT4,39%
same,%Inh,FRK,50%
same,%Inh,FYN,25%
same,%Inh,GAK,0%
same,%Inh,"GCN2(Kin.Dom.2,S808G)",0%
same,%Inh,GRK1,0%
same,%Inh,GRK2,0%
same,%Inh,GRK3,9%
same,%Inh,GRK4,0%
same,%Inh,GRK7,0%
same,%Inh,GSK3A,0%
same,%Inh,GSK3B; [1],12%
COc1cccc(C2=C(Nc3cccc(O)c3)C(=O)NC2=O)c1 [SB-390771],%Inh,FGFR1,0%
same,%Inh,FGFR2,29%
same,%Inh,FGFR3,28%
same,%Inh,FGFR4,19%
same,%Inh,FGR,33%
same,%Inh,FLT1,22%
same,%Inh,FLT3-autoinhibited,0%
same,%Inh,FLT3,3%
same,%Inh,FLT4,20%
same,%Inh,FRK,11%
same,%Inh,FYN,0%
same,%Inh,GAK,0%
same,%Inh,"GCN2(Kin.Dom.2,S808G)",0%
same,%Inh,GRK1,4%
same,%Inh,GRK2,0%
same,%Inh,GRK3,31%
same,%Inh,GRK4,0%
same,%Inh,GRK7,100%
same,%Inh,GSK3A,0%
same,%Inh,GSK3B; 1 µM,13%
O=C(Nc1n[nH]c2nc(-c3ccccc3O)ccc12)C1CC1 [SB-711880],%Inh,FGFR1,31%
same,%Inh,FGFR2,0%
same,%Inh,FGFR3,0%
same,%Inh,FGFR4,3%
same,%Inh,FGR,0%
same,%Inh,FLT1,3%
same,%Inh,FLT3-autoinhibited,0%
same,%Inh,FLT3,28%
same,%Inh,FLT4,0%
same,%Inh,FRK,0%
same,%Inh,FYN,0%
same,%Inh,GAK,0%
same,%Inh,"GCN2(Kin.Dom.2,S808G)",26%
same,%Inh,GRK1,49%
same,%Inh,GRK2,0%
same,%Inh,GRK3,0%
same,%Inh,GRK4,28%
same,%Inh,GRK7,12%
same,%Inh,GSK3A,87%
same,%Inh,GSK3B; 1 µM,53%
N#CC1(c2cccc(C(=O)Nc3cccc(Oc4ccc5nc(NC(=O)C6CC6)sc5n4)c3)c2)CC1,%Inh,FGFR1,92.7%
same,%Inh,FGFR2,95.3%
same,%Inh,FGFR3,70%
same,%Inh,FGFR4,70%
same,%Inh,FGR,88%
same,%Inh,FLT1,98.5%
same,%Inh,FLT3-autoinhibited,16%
same,%Inh,FLT3,96%
same,%Inh,FLT4,100%
same,%Inh,FRK,98%
same,%Inh,FYN,92%
same,%Inh,GAK,0%
same,%Inh,"GCN2(Kin.Dom.2,S808G)",0%
same,%Inh,GRK1,12%
same,%Inh,GRK2,0%
same,%Inh,GRK3,0%
same,%Inh,GRK4,0%
same,%Inh,GRK7,0%
same,%Inh,GSK3A,24%
same,%Inh,GSK3B; [1],0%
Cc1ccc(O)cc1Nc1ccnc2ccc(C(C)(C)C)cc12 [GW856805],%Inh,FGFR1,14%
same,%Inh,FGFR2,28%
same,%Inh,FGFR3,0%
same,%Inh,FGFR4,0%
same,%Inh,FGR,94.9%
same,%Inh,FLT1,26%
same,%Inh,FLT3-autoinhibited,0%
same,%Inh,FLT3,11%
same,%Inh,FLT4,35%
same,%Inh,FRK,98.9%
same,%Inh,FYN,96.5%
same,%Inh,GAK,61%
same,%Inh,"GCN2(Kin.Dom.2,S808G)",5%
same,%Inh,GRK1,28%
same,%Inh,GRK2,0%
same,%Inh,GRK3,28%
same,%Inh,GRK4,17%
same,%Inh,GRK7,37%
same,%Inh,GSK3A,0%
same,%Inh,GSK3B; [1],28%
Nc1ncc(-c2ccc3nccc(-c4ccncc4)c3c2)cc1S(=O)(=O)N1CCCCC1 [GSK1693850],%Inh,FGFR1,0%
same,%Inh,FGFR2,84%
same,%Inh,FGFR3,16%
same,%Inh,FGFR4,0%
same,%Inh,FGR,23%
same,%Inh,FLT1,7%
same,%Inh,FLT3-autoinhibited,0%
same,%Inh,FLT3,2%
same,%Inh,FLT4,0%
same,%Inh,FRK,1%
same,%Inh,FYN,0%
same,%Inh,GAK,11%
same,%Inh,"GCN2(Kin.Dom.2,S808G)",4%
same,%Inh,GRK1,21%
same,%Inh,GRK2,0%
same,%Inh,GRK3,0%
same,%Inh,GRK4,8%
same,%Inh,GRK7,11%
same,%Inh,GSK3A,22%
same,%Inh,GSK3B; [1],13%
